# Measured values from PubChem BioAssay.
# Values without a mark were called inactive. How the calls were made is not given here.
# Biological target: Pantothenate synthetase (Mycobacterium tuberculosis (strain ATCC 25618 / H37Rv)) (UniProt P9WIL5)
# Test: Recombinant Mtb pantothenate synthetase (PanC) inhibitors, coupled enzyme, confirmatory (AID 375);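 further: 0% = full reaction with vehicle and 100% = no enzyme background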
# Conditions: coupled enzyme assay; at 10 µM, hits give high values
# Pantothenate synthetase (Mycobacterium tuberculosis (strain ATCC 25618 / H37Rv)), sequence (P9WIL5 whole entry, looked up): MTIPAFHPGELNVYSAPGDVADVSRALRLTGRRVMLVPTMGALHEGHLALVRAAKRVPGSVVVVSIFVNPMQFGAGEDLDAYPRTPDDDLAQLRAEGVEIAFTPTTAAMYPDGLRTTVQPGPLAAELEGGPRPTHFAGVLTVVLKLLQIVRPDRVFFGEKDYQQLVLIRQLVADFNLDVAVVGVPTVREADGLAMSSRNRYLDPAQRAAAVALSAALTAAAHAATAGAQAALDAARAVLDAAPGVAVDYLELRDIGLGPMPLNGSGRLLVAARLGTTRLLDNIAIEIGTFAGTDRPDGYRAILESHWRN
row,Compound,inhibition [%]
1,C=CCSc1nnc(-c2cccnc2)o1,0
2,Cc1nc(Nc2nc(=O)c3ccccc3n2C)nc2c(C)cccc12,0
3,COc1cccc(C(=O)CSc2nnc(COc3cccc4cccnc34)o2)c1,0
4,C=CCn1c(N)c(C(=O)NCCC2=CCCCC2)sc1=S,0
5,CCCc1nnc(NC(=O)NCCN2C(=O)C3C4C=CC(C4)C3C2=O)s1 (stereo not given),0
6,Brc1ccc(-c2cn3cccnc3n2)cc1,0
7,CCOC(=O)CSc1nc2c(c(-c3ccc(C)o3)c1C#N)CCCC2,0
8,Cc1coc2cc3oc(=O)c4c(c3cc12)CCC4,11
9,CC1Cc2nc(SCC(=O)Nc3ccc(F)cc3F)n(C)c(=O)c2S1 (stereo not given),0
10,CN(CCO)CC(O)Cn1cnc2c1c(=O)n(C)c(=O)n2C (stereo not given) (tested in a mixture with another compound),0
11,CCCC(=O)Nc1ccccc1-c1nnn(CC(=O)Nc2ccc(OC)cc2)n1,0
12,Cc1ccccc1-n1c(Cn2c(=O)sc3ccccc32)nnc1SCC(=O)N1CCCC1,8
13,O=C1NC(c2ccccc2)(C(F)(F)F)SC2=NCCCN12 (stereo not given),0
14,Cc1cc(=O)oc2cc(OCC(=O)OCc3nnc(-c4ccccc4)o3)ccc12,1
15,O=C(Nc1cccc(O)c1)c1ccccc1,0
16,CCOc1ccc(-n2cc(C(=O)Nc3cccc(C)n3)c3cc(OC)c(OC)cc3c2=O)cc1,1
17,CC1(C)CC(=O)c2cnc(NC(=O)Cc3ccc(Cl)cc3)nc2C1,0
18,CCOC(=O)CSc1nnc([C@H](C)NC(=O)OC(C)(C)C)o1,0
19,O=C(CC1Oc2ccc(Cl)cc2NC1=O)NC1CCCCCC1 (stereo not given),6
20,COc1cc(C(=O)Nc2cc(-c3ccccc3)[nH]n2)cc(OC)c1OC,5

row,Compound,inhibition [%]
1,Cc1cc(C)nc(NC(=O)c2cnc3sccn3c2=O)n1,13
2,CCc1ccc(N(CC(=O)NC2CCCC2)S(=O)(=O)c2c(C)noc2C)cc1,1
3,CCOP(=O)(c1ccc(N(C)C)cc1)C(O)c1cc(OC)c(OC)c(OC)c1 (stereo not given),0
4,CCN(CC)C(=O)C1CCN(CC2CC=CCC2)CC1 (stereo not given),0
5,COc1ccccc1-c1coc2c(CN3CCN(CCO)CC3)c(O)ccc2c1=O,0
6,O=c1c2ccccc2nc(SCc2nc(-c3ccccc3)no2)n1-c1ccc(F)cc1,0
7,Cc1cc2ccccn2c1C(=O)c1ccncc1,5
8,CC1=C(C(=O)OC(C)C)C(c2ccccn2)n2ncnc2N1 (stereo not given),0
9,COc1ccc(CN(C(=O)CNC(=O)c2ccco2)C(C(=O)NC2CCCC2)c2ccco2)cc1 (stereo not given),5
10,COCCCNC(=O)c1ccc(CS(=O)(=O)c2ccc(OC)cc2)o1,9
11,O=C(CSc1nnc(-c2ccc(Br)cc2)n1C1CCCCC1)N1CCCC1,2
12,O=C(Cn1ccc2ccccc2c1=O)NCCC(=O)NC1CCN(Cc2ccccc2)CC1,0
13,Cc1nc(N2CCOCC2)[nH]c(=O)c1CCC(C)C,8
14,N[C@@H](Cc1ccccc1)c1nnc2sc(SCc3ccccc3)nn12,1
15,COc1ccc(N2Cc3ccccc3C2)cc1Cl,0
16,COc1cc(C(=O)Nc2cccc(-c3nc4cc(C)ccc4o3)c2)cc(OC)c1OC,3
17,CCCCc1c(O)nc(SCC(=O)Nc2ccc3c(c2)CCC3)[nH]c1=O,2
18,Clc1c(CSc2nc3ccccc3o2)nc2sccn12,1
19,O=C(NCc1ccc2c(c1)OCO2)c1ccc(NS(=O)(=O)c2ccc3c(c2)OCCO3)cc1,0
20,Cc1cc(C)cc(NC(=O)CN(C)S(=O)(=O)c2cnc[nH]2)c1,11
